# An excerpt weighted towards active compounds, which were near 8% of everything screened.
# MCF10A rereplic: inducers of DNA re-replication in MCF 10A breast cells; Potency, µM (top dose mostly 46.1 µM), for the others: top-dose activity, positive = re-replication, usual class: activators; AID 624296; 2.9% of 350,000 active; MCF 10A DNA re-replication, Hoechst nuclear intensity, 48 h; also: % of control where 0% means no effect; nearly all actives have a fitted effect of over 50% in size
# HT1080 IDH1KD tx: toxicity to HT-1080 IDH1 knockdown cells (counter line). HT-1080 IDH1 knockdown viability, ATP luminescence, 48 h. Potency, µM (highest dose often 46.1 µM), inactives show top-dose activity, negative = toxicity, actives largely listed as cytotoxic. 2% of 360,000 active;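 also: 0% = DMSO wells and -100% = cell-free medium wells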
#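 Luminescent ATP read-out (CellTiter-Glo, 10 min at room temperature) after 48 h compound exposure at 37 °C gave viability of IDH1-knockdown HT-1080 cells. Activity was normalised to DMSO and cell-free wells, then fitted as concentration-response curves.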
# SW480 rerep: DNA re-replication induction in SW480 cells | 1.8% of 340,000 active | Potency, µM (highest dose often 46.1 µM), inactives show at the highest dose re-replication activation, actives largely listed as activators | SW480 DNA re-replication, Hoechst DNA content imaging, 48 h; also: % of control where 0% means no effect; nearly all actives have a fitted effect of over 55% in size
#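 Hoechst fluorescence of nuclei (405 nm excitation, 500-530 nm emission) measured by plate-scanning imager after 48 hr compound exposure at 37 C; re-replication scored as increased number of nuclei with elevated intensity.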
# KB-3-1 cytotox: kills parental KB-3-1 adenocarcinoma cells; 1.4% of 400,000 active; AID 1347075; KB-3-1 viability, CellTiter-Glo ATP luminescence, 72 h; Potency, µM (highest dose often 46.1 µM), most hits filed as cytotoxic; also: % is scaled to controls: 0 for no effect and ±100 for the full control effect; nearly all actives have a fitted effect of over 60% in size
#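 Parental KB-3-1 adenocarcinoma cells in phenol-red-free DMEM with 10% FBS were pin-treated with compounds at several concentrations, incubated 72 h at 37 °C, and viability read by CellTiter-Glo luminescence; concentration-effect curves were fitted after normalization.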
# HT1080-NT tox: kills 2HG-producing HT-1080-NT fibrosarcoma cells. 1.6% of 360,000 active. HT-1080-NT fibrosarcoma viability, CellTiter-Glo ATP luminescence, 48 h. Potency, µM (doses to about 46.1 µM), for inactives: at the highest dose activity, negative = less viability, usual class: cytotoxic;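 also: NT is the 2HG producing partner of a matched IDH1 knockdown line; 0% = DMSO-treated cells and -100% = media-only wells without cells; nearly all actives have a fitted effect of over 55% in size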
#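 Compounds were tested in concentration-response format on HT-1080-NT cells for 48 hours at 37 degrees C. Cell viability came from CellTiter-Glo luminescence; curves were classified by r2, response magnitude and activity.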
# KB-V1 cytotox: KB-V1 MDR subline cytotoxicity; Potency, µM (highest dose often 46.1 µM), hits mostly cytotoxic; KB-V1 MDR cells viability, CellTiter-Glo, 72 h; 3.4% of 400,000 active; also: % is scaled to controls: 0 for no effect and ±100 for the full control effect; nearly all actives have a fitted effect of over 60% in size
#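 Cells of the MDR subline KB-V1 are plated, dosed with compound at multiple concentrations, and incubated 72 h at 37 degrees C; CellTiter-Glo is then added and luminescence read after 10 min.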
# Numbers without * were called inactive; i = inactive; ? = inconclusive; / = no result given. Calls follow the shape of the dose curve; as a rule, active = well fitted curve in the direction sought with a large enough effect; inconclusive = small, poorly fitted or top-dose-only effect, or another doubt; inactive = no such curve, though single readings can be large; an effect the other way counts as inactive or inconclusive. Potency is read from the fitted curve at half-maximal effect.
SMILES,MCF10A rereplic,HT1080 IDH1KD tx,SW480 rerep,KB-3-1 cytotox,HT1080-NT tox,KB-V1 cytotox
CCCN1CCN(c2cc3c(cc2F)c(=O)c(S(=O)(=O)c2ccc(CC)cc2)cn3CC)CC1,/,/,/,i,/,i
COc1ccc(/C=C/C(=O)N(C)C2CCS(=O)(=O)C2)cc1 (centres undefined),-1%,12%,?,i,15%,i
Cc1c(CN(C)Cc2cn(C)nc2-c2ccccc2F)[nH]c2ccccc12,18µM*,?,?,i,?,i
CCS(=O)(=O)N1CCc2cc(C(=O)Nc3ccc(Br)cc3F)ccc21,/,/,/,?,/,i
CC(=O)c1sc2c(c1OC(=O)c1ccc(Cl)cc1Cl)c(=O)n(-c1ccccc1)c(=S)n2-c1ccccc1,?,2.6µM*,4%,?,1.5µM*,?
COc1ccc(-c2cc(C(F)(F)F)c(C#N)c(SCC(=O)Nc3ccc(F)cc3)n2)cc1,/,/,/,i,/,i
CCn1c2ccccc2c2cc(NS(=O)(=O)c3ccc(C)cc3)ccc21,18µM*,?,?,?,?,?
CCCc1nnc(NC(=O)c2cc3ccccc3o2)s1,8%,-10%,0.26µM*,i,9%,?
c1ccc(-c2cn(-c3ccccc3)c3[n+]2CCCS3)cc1,25%,?,-5%,?,?,i
O=S(=O)(c1ccccc1S(=O)(=O)N1CCCCC1)N1CCCCC1,3%,-22%,7%,i,?,15µM*
CCCN1CCN(c2ncnc3sc(C(=O)Nc4c(C)cc(C)cc4C)c(C)c23)CC1,/,/,/,21µM*,/,?
CC(=O)Oc1ccc(C2=NN(c3ccccc3)C(c3ccccc3)C2)cc1 (centres undefined),5.8µM*,?,18µM*,?,16µM*,?
COc1ccc(CNc2ncnc3cc(Cl)ccc23)cc1,-4%,-28%,-3%,?,-26%,21µM*
O=C(NC1CCCCC1)c1cccc2c1C(=O)c1ccc(-c3ccc(OC(F)(F)F)cc3)cc1S2(=O)=O,0.92µM*,2%,0%,i,4%,i
CN(C)c1ccc(-c2nnc(SCC(=O)NCc3ccco3)n2C)cc1,/,/,/,i,/,i
C/C(N)=C(/C#N)C(=O)CSc1nc2cc(Cl)ccc2s1,-1%,-16%,-1%,i,35µM*,?
N=C1/C(=C/c2cccn2Cc2ccc(F)cc2)C(=O)N=C2SC=CN12,4.6µM*,1%,6%,i,-2%,i
CC(C)[C@H](NC(=O)OC(C)(C)C)c1nnc(S(=O)(=O)Cc2c(F)cccc2Cl)o1,9.2µM*,4µM*,20%,i,6.3µM*,?
Cc1ccc2c(=O)cc(C(=O)N(Cc3ccc(N(C)C)cc3)C3CCS(=O)(=O)C3)oc2c1 (centres undefined),/,/,/,i,/,i
CCn1c(CN2CCCCC2)nc2cc(NC(=O)COc3ccc(C(C)(C)C)cc3)ccc21,/,/,/,i,/,i
O=C(c1ccc(Cl)cc1)C1C2C(=O)N(c3ccccc3)C(=O)C2C2CCCN21 (centres undefined),-10%,13%,-12%,i,9%,i
COc1ccc(Cl)cc1NC(=O)Cn1cnc2sc(C)c(S(=O)(=O)N3CCN(c4ccccc4OC)CC3)c2c1=O,/,/,/,i,/,i
COc1ccc(CN2CCN(C(=O)c3cccc(OC)c3OC)CC2)cc1OC,-1%,8%,-3%,i,2%,i
